From PubChem BioAssay AID588519 (ICCB-Longwood Screening Facility, Harvard Medical School, 2011)
Screen size: about 150,000 compounds; about 1,000 (0.67%) were called active. This is one part of a sample in which actives are shown more often than they occur. No stated cut-off is given here; in the data, active means % elongation below about 90%; inactive means the rest, inconclusive results apart.

Biological target: Genome polyprotein (Poliovirus type 1 (strain Mahoney)) (UniProt P03300)
Test: inhibitors of poliovirus polymerase RNA elongation – biochemical, fluorescence polarization, total intensity, primary screen (AID 588519); on z-score: compound at 16.7 µg/mL
Conditions: stronger effect = lower value; for % elongation: compound at 16.7 µg/mL; for z-score: measured here: FP z-score
[1] = measured here: total intensity read-out

Sequence of Genome polyprotein (Poliovirus type 1 (strain Mahoney)) (P03300 1749-2209 limits assumed): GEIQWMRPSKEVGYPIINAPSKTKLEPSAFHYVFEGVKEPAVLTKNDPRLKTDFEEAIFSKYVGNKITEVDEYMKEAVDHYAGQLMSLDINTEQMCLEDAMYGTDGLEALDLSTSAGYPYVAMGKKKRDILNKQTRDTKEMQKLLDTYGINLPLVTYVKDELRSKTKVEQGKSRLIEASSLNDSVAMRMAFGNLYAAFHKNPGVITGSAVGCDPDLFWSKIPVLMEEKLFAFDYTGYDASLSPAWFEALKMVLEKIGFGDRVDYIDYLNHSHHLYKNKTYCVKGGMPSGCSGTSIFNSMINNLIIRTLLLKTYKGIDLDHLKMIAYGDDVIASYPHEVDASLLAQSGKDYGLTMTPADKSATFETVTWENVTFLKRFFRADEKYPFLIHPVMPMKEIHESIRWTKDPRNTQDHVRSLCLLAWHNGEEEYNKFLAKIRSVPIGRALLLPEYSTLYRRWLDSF

SMILES | % elongation | z-score | % elongation [1]
CN(C)C(=O)CCSc1nc2cc(Cl)ccc2o1 | 103% (inactive) | 0.3 | 102%
CCCCN(C)C(=O)C1CCN(c2nn3cc(-c4ccc(OC)cc4)nc3s2)CC1 | 104% (inactive) | 0.4 | 105%
C=CCSc1nnc(NC(=O)CCNS(=O)(=O)c2ccccc2)s1 | 103% (inactive) | 0.2 | 107%
COC(=O)COc1ccc(CSc2nc3ccccc3c(=O)n2C)cc1 | 100% (inactive) | -0.3 | 95%
NS(=O)(=O)c1ccc(CCN(Cc2nc3ccsc3c(=O)[nH]2)Cc2nc3ccsc3c(=O)[nH]2)cc1 | 111% (inactive) | 1.1 | 110%
CN(C)/C=N/N=C(\Cc1nc2ccccc2[nH]1)c1ccccc1 | 102% (inactive) | 0.2 | 106%
CCn1c(=O)c(=O)n(CC)c2cc(N3CCCCC3)c(NC(=O)c3ccccc3)cc21 | 101% (inactive) | 0.2 | 102%
Cc1ccc(S(=O)(=O)c2no[n+]([O-])c2S(=O)(=O)c2ccc(C)cc2)cc1 | 79% (active) | -2.2 | 69%
CCOc1ccccc1CNC(=O)Cn1ncc2c([nH]c3ccccc32)c1=O | 102% (inactive) | -0.4 | 103%
O=C(CN1C(=O)c2ccccc2C1=O)NN1C(=O)CSC1=S | 97% (inactive) | -0.8 | 106%
CCOc1ccc(N2CC(c3nc4ccccc4n3CCOc3ccc(OC)cc3)CC2=O)cc1 (stereo unspecified) | 111% (inactive) | 0.9 | 107%
CCOc1ccccc1CNC(=O)Nc1cn(CC(C)C)c(=O)c2ccccc12 | 28% (active) | -6 | 48%
O=c1[nH]c(CN2CCCC2c2ccc3c(c2)OCCO3)nc2cc(Cl)ccc12 (stereo unspecified) | 102% (inactive) | 0 | 104%
Cc1ccc(NC(=O)COc2ccccc2O)cc1C | 103% (inactive) | 0.1 | 104%
CCC1CN2CCC34c5ccccc5NC3C(C)C1CC24 (stereo unspecified) | 101% (inactive) | 0.3 | 104%
O=C(c1ccccc1)N1CCN(c2cccc(Cl)c2)CC1 | 100% (inactive) | -0.3 | 95%
Cc1ccc(OCCn2cc(C(=O)c3ccccc3)c3ccccc32)cc1 | 100% (inactive) | -0.4 | 96%
CC1CC(C)CN(C(=O)C(C)Sc2nnnn2-c2ccc(Cl)cc2)C1 (stereo unspecified) | 98% (inactive) | -0.5 | 99%
CC(=O)OC[C@H]1O[C@@H](NC(=S)NN)[C@H](OC(C)=O)[C@@H](OC(C)=O)[C@@H]1OC(C)=O | 103% (inactive) | 0.3 | 96%
O=C1C(Nc2ccc(O)cc2)=C(n2nnc3ccccc32)C(=O)c2ccccc21 | 79% (active) | -2.2 | 79%
O=S(=O)(NC1CCCCC1N1CCCCC1)c1ccc(Cl)cc1 (stereo unspecified) | 104% (inactive) | 0.2 | 96%
Cc1c(C(=O)NC(C)CCc2ccccc2)oc2c1C(=O)CCC2 (stereo unspecified) | 102% (inactive) | 0 | 102%
Cc1ccc2nc(C)c3c(c2c1)N(c1ccccc1)CC3 | 89% (active) | -2.3 | 89%
CCOc1ccc2nc(NC(=O)c3ccccc3OC)sc2c1 | 99% (inactive) | -0.1 | 92%
CCC(c1nnc(SCc2nc3sc4c(c3c(=O)[nH]2)CCC4)n1Cc1ccccc1)N(C)C (stereo unspecified) | 114% (inactive) | 2 | 106%
CCOC(=O)c1c(NC(=O)c2cc(-c3ccc(Cl)cc3)on2)sc2c1CCCC2 | 84% (active) | -3 | 85%
COc1ccc(S(=O)(=O)N2CCC(C(=O)N3CCCC3)CC2)cc1OC | 99% (inactive) | -0.6 | 100%
